Measurements from the supplement of paper PMC3545927.
The list shows a part of the results. The true hit rate is not given.

Molecular target: furin, P09958
Assay: furin cleavage Z-score vs untreated control; higher = more cleavage, active = 3.5 or more, inactive = 1 or less, 8 variable residues between constant flanks
Outline: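 Cleavage by purified furin was measured on 8-mer peptides fused to a cDNA oligonucleotide and held on magnetic beads by their N-terminus. Reactions (0.01 ml, 1:10 enzyme:substrate) ran 7.5, 15 or 30 min in 50 mM HEPES pH 7.5 with CaCl2 and NaCl. Released DNA was adapter-tagged by PCR and sequenced, with read counts giving abundance. Log counts versus furin-free reactions were lowess-adjusted and scaled by median absolute deviation to give the cleavage Z-score.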

furin, P09958, sequence (P09958 whole entry): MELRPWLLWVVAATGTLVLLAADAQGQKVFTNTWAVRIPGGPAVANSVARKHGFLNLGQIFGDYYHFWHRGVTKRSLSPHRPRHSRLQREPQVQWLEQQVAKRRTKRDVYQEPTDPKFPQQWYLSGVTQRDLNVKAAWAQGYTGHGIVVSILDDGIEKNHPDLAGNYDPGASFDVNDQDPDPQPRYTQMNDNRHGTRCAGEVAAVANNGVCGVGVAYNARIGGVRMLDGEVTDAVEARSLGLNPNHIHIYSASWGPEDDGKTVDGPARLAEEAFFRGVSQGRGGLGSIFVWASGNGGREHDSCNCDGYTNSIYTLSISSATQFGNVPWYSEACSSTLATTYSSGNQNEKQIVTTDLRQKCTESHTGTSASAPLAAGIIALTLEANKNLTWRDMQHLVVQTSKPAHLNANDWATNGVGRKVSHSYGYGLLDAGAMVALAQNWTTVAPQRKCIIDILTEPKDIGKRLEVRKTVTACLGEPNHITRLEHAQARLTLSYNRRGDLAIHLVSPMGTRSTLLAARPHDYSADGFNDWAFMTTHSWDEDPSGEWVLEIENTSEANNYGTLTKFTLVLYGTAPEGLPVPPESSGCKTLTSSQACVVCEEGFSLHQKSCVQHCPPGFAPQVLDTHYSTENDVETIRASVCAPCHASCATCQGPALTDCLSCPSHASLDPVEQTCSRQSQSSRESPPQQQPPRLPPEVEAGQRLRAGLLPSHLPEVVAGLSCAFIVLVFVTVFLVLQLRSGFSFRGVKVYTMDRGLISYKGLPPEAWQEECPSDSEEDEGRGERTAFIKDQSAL

Sequence | furin cleavage Z-score (7.5 min) | furin cleavage Z-score (15 min) | furin cleavage Z-score (30 min)
CAGFGAYMSKAGNASASA [HC792] | 1.73 | -1.14 (inactive) | 1.32
CARARRQLGTAGNASASA [FS-3184] | 4.41 (active) | 5.24 (active) | 4.88 (active)
CARKAKEEGTAGNASASA [FS-2957] | -0.545 (inactive) | 1.07 | -0.377 (inactive)
CARKARALGTAGNASASA [FS-2034] | 7.98 (active) | 9.85 (active) | 7.74 (active)
CAEVNCHRPSAGNASASA [HC2361] | 1.09 | 1.04 | -0.207 (inactive)
CAPFDLLDFNAGNASASA [CS3] | -0.762 (inactive) | -0.626 (inactive) | -1.52 (inactive)
CAMREVPCHRAGNASASA [HC2426] | -1.33 (inactive) | -0.795 (inactive) | -0.936 (inactive)
CAARARHRKNAGNASASA [FS-1512] | 3.46 | 4.75 (active) | 6.6 (active)
CARKKKHRKNAGNASASA [FS-2265] | 0.00727 (inactive) | -0.00103 (inactive) | -1.45 (inactive)
CAARAQAPPPAGNASASA [HC958] | -1.14 (inactive) | -1.1 (inactive) | -1.17 (inactive)
CAARARNKREAGNASASA [FS-217] | 9.23 (active) | 10.8 (active) | 7.52 (active)
CANQRRNKREAGNASASA [FS-279] | 13.2 (active) | 11.8 (active) | 8.6 (active)
CAARAAWETAAGNASASA [HC1567] | 1.07 | 0.154 (inactive) | -0.51 (inactive)
CAEGCGWAGWAGNASASA [HC205] | -0.871 (inactive) | 1.45 | -1.04 (inactive)
CATESDIRTEAGNASASA [HC1485] | -0.326 (inactive) | -0.524 (inactive) | -0.55 (inactive)
CAVVCCSMSRAGNASASA [HC2093] | 0.591 (inactive) | 1.03 | 0.426 (inactive)
CARWKRQNFHAGNASASA [FS-2471] | 1.47 | 0.449 (inactive) | 3.01
CARWGRYEGGAGNASASA [FS-2844] | -0.438 (inactive) | -2.78 (inactive) | -1.36 (inactive)
CARWKRYQRSAGNASASA [FS-142] | 9.87 (active) | 10.7 (active) | 9.68 (active)
CARWKRTQRHAGNASASA [FS-2623] | 8.7 (active) | 11.5 (active) | 8.86 (active)
CARWKRYRRWAGNASASA [FS-1077] | 10.1 (active) | 12.1 (active) | 10.9 (active)
CARWKRTQSQAGNASASA [FS-2845] | -0.543 (inactive) | 1.6 | 1.76
